# Measured values: PubChem BioAssay (NCATS)
# Activity calls are given as the source filed them. Unless noted, calls follow the shape of the full dose curve.
# Legend:
# [1] = target: Estrogen receptor (Homo sapiens) (UniProt P03372); assay: qHTS assay for small molecule antagonists of estrogen receptor alpha signaling (AID 588513; active = well fitted curve in the direction sought with a large enough effect in the signal ratio, with a control signal flat, not every such curve was filed as active; inconclusive = small, poorly fitted or top-dose-only effect, or effect the other way, or a change in a side signal; inactive = no such curve, though single readings can be large or run the other way; the % refers to the signal ratio; also: potency is read from the fitted curve at half-maximal effect)
# Sequence of Estrogen receptor (Homo sapiens) (P03372 whole entry, looked up): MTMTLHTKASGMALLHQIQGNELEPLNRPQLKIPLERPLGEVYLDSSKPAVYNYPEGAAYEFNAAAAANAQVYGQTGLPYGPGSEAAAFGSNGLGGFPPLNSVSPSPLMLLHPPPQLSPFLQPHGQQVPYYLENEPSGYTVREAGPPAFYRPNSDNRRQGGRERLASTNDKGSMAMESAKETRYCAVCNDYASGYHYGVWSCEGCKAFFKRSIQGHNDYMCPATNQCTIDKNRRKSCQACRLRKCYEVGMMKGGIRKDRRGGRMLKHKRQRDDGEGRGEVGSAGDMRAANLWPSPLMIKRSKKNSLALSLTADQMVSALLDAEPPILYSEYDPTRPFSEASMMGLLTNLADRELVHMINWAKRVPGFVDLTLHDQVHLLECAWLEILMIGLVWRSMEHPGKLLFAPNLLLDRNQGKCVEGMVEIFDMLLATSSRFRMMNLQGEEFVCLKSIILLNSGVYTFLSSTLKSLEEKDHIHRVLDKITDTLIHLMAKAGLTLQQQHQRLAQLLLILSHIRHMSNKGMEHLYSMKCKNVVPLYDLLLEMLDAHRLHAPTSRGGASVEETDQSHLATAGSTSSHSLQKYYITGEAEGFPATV
# In short: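 Beta-lactamase reporter, antagonist mode, HEK 293 GripTite cells; 0.5nM E2 stimulus, 18 h, 37 C; CCF4 dye 2 h RT; fluorescence. IC50 and efficacy from Hill fits, normalized to E2 and DMSO.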
# [2] = target: Peroxisome proliferator-activated receptor delta (Homo sapiens) (UniProt Q03181); assay: qHTS assay for small molecule agonists of peroxisome proliferator-activated receptor delta signaling (AID 588534);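 also: 0% = DMSO basal wells and 100% = positive control agonist at 10 µM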
# Sequence of Peroxisome proliferator-activated receptor delta (Homo sapiens) (Q03181 whole entry, looked up): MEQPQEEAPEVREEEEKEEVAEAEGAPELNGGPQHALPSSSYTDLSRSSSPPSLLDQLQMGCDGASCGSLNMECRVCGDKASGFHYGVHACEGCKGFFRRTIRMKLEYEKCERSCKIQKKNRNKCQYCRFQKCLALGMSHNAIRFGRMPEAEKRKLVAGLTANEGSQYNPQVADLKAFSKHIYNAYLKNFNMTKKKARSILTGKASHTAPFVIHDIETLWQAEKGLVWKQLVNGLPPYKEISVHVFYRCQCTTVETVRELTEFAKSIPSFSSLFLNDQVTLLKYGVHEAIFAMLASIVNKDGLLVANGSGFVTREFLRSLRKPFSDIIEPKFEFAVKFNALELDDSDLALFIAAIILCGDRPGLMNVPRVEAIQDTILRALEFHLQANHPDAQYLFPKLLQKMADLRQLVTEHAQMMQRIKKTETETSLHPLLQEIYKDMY
# In short: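 Agonist-mode qHTS; reporter cells, 5 hrs 37 C pre-incubation; compound titration, 18 hrs 37 C; CCF4 dye, 2 hrs RT; fluorescence read. EC50/efficacy via Hill fit.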
# [3] = qHTS assay for small molecule antagonists of peroxisome proliferator-activated receptor delta signaling (AID 588535); details: HEK293T PPARd-UAS-bla, beta-lactamase FRET ratio, 18 h; 460 nm channel;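 also: cells co-treated with a PPAR-delta agonist as stimulator during compound exposure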
# In short: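 Titrations were run on PPAR-delta-UAS-bla HEK293T cells in charcoal/dextran-stripped serum, incubated 18 h at 37 C. CCF4 fluorescence (460/530 nm) after 2 h RT; Hill equation yields IC50 and maximal response.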
# [4] = target: Peroxisome proliferator-activated receptor gamma (Homo sapiens) (UniProt P37231); assay: qHTS assay for small molecule agonists of peroxisome proliferator-activated receptor gamma signaling (AID 588536; active = well fitted curve in the direction sought with a large enough effect in the signal ratio, with a control signal flat, not every such curve was filed as active; inconclusive = small, poorly fitted or top-dose-only effect, or effect the other way, or a change in a side signal; inactive = no such curve, though single readings can be large or run the other way; the % refers to the signal ratio;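 also: 0% = DMSO basal wells and 100% = rosiglitazone at 2 µM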)
# Sequence of Peroxisome proliferator-activated receptor gamma (Homo sapiens) (P37231 whole entry, looked up): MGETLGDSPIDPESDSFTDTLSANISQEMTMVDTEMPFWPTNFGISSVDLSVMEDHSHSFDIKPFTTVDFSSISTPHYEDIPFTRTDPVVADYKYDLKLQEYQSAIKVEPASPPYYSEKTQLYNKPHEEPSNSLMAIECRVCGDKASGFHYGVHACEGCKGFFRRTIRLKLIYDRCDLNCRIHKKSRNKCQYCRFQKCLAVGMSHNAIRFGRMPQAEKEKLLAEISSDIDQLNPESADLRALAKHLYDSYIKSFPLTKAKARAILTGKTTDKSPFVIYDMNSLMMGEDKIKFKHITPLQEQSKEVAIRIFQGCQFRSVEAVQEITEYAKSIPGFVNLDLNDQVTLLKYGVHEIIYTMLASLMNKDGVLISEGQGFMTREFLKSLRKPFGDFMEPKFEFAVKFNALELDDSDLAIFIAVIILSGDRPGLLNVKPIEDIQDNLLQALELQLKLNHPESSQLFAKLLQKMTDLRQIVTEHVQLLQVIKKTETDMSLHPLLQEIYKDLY
# In short: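 Beta-lactamase reporter read-out: CCF4 fluorescence (ex 405, em 460/530 nm) after 2 h at RT. HEK293 GeneBLAzer cells were treated for 16 h at 37 C. Hill fits gave EC50 and efficacy versus 2 uM rosiglitazone (100%) and DMSO (0%).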
# [5] = target: Peroxisome proliferator-activated receptor gamma (Homo sapiens) (UniProt P37231); assay: qHTS assay for small molecule antagonists of peroxisome proliferator-activated receptor gamma signaling (AID 588537; active = well fitted inhibition curve with a large enough effect in the signal ratio, with a control signal flat, not every such curve was filed as active; inconclusive = small, poorly fitted or top-dose-only effect, or effect the other way, or a change in a side signal; the % refers to the signal ratio;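 also: reporter cells co-stimulated with 50 nM rosiglitazone agonist during compound treatment; % of control where 0% means no effect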)
# In short: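 Antagonist-mode β-lactamase reporter screen run as a titration series. HEK293 PPARγ-UAS-bla cells are stimulated with rosiglitazone (50 nM final) for 16 h, then CCF4 is read at 460/530 nm. Data are scaled between DMSO and rosiglitazone and fitted to the Hill equation.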
# [6] = target: Vitamin D3 receptor (Homo sapiens) (UniProt P11473); assay: qHTS assay for small molecule antagonists of vitamin D receptor signaling (AID 588541);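 also: receptor activated by calcitriol during compound treatment; series mostly up to about 77 µM; % is scaled to controls: 0 for no effect and ±100 for the full control effect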
# Sequence of Vitamin D3 receptor (Homo sapiens) (P11473 whole entry, looked up): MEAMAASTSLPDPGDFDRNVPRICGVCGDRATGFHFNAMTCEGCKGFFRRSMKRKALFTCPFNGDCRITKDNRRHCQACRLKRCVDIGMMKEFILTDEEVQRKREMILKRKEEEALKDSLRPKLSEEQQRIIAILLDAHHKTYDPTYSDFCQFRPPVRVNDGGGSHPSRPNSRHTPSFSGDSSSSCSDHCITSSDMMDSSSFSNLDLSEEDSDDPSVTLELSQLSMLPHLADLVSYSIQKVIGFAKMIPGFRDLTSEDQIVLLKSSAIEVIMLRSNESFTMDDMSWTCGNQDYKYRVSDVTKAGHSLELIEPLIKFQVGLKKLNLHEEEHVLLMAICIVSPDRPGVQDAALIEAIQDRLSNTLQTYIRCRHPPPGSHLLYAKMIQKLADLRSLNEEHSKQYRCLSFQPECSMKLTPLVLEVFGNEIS
# In short: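 Antagonist-mode beta-lactamase reporter assay: HEK293T VDR-UAS-bla cells were exposed to titrated compound alongside 1-alpha,25-dihydroxyvitamin D3 at 3 nM final for 16 h. Values were normalized to the 50 nM agonist control and DMSO basal, with IC50 and efficacy from Hill equation fits.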
# [7] = target: Vitamin D3 receptor (Homo sapiens) (UniProt P11473); assay: qHTS assay for small molecule agonists of vitamin D receptor signaling (AID 588543);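 also: 0% = DMSO basal and 100% = reference agonist control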
# In short: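 β-lactamase reporter, VDR-UAS-bla HEK293T, agonist mode. Cells plated 5 h at 37 °C, compound titration 16 h at 37 °C, CCF4 dye 2 h RT, ratio 460/530 nm. Hill fit → EC50, efficacy vs 50 nM 1α,25-(OH)2D3.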
# [8] = qHTS assay for small molecule agonists of retinoid X receptor alpha signaling (AID 588544); details: HEK293T RXRa-UAS-bla, beta-lactamase reporter, 18 h; 530 nm emission; also: potency is read from the fitted curve at half-maximal effect;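 as to activation: 0% = DMSO basal wells and 100% = reference agonist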
# [9] = target: Retinoic acid receptor RXR-alpha (Homo sapiens) (UniProt P19793); assay: as above
# Sequence of Retinoic acid receptor RXR-alpha (Homo sapiens) (P19793 whole entry, looked up): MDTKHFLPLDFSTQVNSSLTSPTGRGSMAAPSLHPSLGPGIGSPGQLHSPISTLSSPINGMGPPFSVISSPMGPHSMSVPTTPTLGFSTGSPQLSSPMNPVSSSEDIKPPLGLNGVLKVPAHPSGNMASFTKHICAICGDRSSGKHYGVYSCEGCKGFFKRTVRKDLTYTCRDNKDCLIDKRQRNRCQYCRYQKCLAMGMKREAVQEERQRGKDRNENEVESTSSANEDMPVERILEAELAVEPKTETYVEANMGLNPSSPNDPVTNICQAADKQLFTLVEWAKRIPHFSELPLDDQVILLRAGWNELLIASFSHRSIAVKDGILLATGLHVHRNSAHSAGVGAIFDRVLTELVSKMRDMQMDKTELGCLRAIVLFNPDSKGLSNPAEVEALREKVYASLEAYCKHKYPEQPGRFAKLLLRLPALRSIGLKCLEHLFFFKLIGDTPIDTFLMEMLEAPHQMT
# [10] = target: Thyroid hormone receptor beta (Homo sapiens) (UniProt P10828); assay: qHTS assay for small molecule agonists of thyroid hormone receptor beta signaling (AID 588545)
# Sequence of Thyroid hormone receptor beta (Homo sapiens) (P10828 whole entry, looked up): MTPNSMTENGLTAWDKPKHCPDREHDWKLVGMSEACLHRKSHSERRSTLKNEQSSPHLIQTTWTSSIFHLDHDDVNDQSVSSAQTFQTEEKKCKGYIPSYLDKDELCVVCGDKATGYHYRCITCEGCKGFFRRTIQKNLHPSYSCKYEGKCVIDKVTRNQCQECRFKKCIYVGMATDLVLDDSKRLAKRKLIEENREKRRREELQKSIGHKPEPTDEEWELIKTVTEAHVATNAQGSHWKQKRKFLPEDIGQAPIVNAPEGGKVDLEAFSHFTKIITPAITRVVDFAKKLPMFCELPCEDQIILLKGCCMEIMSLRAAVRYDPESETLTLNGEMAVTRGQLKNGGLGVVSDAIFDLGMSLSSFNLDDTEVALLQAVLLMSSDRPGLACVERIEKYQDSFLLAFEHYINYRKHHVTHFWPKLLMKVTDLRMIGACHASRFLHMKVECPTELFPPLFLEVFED
# In short: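 Cells (2500/well) were seeded, incubated 4 hrs at 37 C, dosed with a compound series, incubated 18 hrs, loaded with CCF4 dye for 2 hrs at RT, then read for fluorescence. Data were scaled between DMSO (0%) and 10 nM T3 (100%).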
# [11] = qHTS assay for small molecule antagonists of retinoid X receptor alpha signaling (AID 588546; active = well fitted inhibition curve with a large enough effect in the signal ratio, with a control signal flat, not every such curve was filed as active; inconclusive = small, poorly fitted or top-dose-only effect, or effect the other way, or a change in a side signal; inactive = no such curve, though single readings can be large or run the other way; the % refers to the signal ratio;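 also: cells stimulated with 9-cis-retinoic acid as agonist; % is scaled to controls: 0 for no effect and ±100 for the full control effect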); details: HEK293T RXRa-UAS-bla, beta-lactamase ratio, antagonist mode; measured here: W530 green channel, cytotoxicity proxy
# In short: (§1)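 Beta-lactamase reporter inhibition, read as CCF4 fluorescence ratio (ex 405, em 460/530 nm) after 2 h at RT. HEK293T UAS-bla cells, 2500/well, were stimulated with 9-cis-RA at 500 or 100 nM final alongside test compound for 18 h at 37 C.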
# [12] = target: Retinoic acid receptor RXR-alpha (Homo sapiens) (UniProt P19793); assay: as above; details: HEK293T RXRa-UAS-bla, beta-lactamase ratio, antagonist mode
# In short: as §1
# [13] = qHTS assay for small molecule activators of the p53 signaling pathway (AID 651743; active = well fitted activation curve with a large enough effect in the signal ratio, not every such curve was filed as active; inconclusive = small, poorly fitted or top-dose-only effect, or a change in a side signal; the % refers to the signal ratio; also: series mostly up to about 92 µM; % of control where 0% means no effect); details: HCT-116 p53RE-bla, beta-lactamase FRET ratio, 16 h; activation: stronger effect = higher value
# In short: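 After 16 hours compound treatment at 37 C, HCT-116 cells stably expressing p53RE-driven beta-lactamase were loaded with LiveBLAzer B/G FRET substrate for 2 hours at room temperature. Fluorescence intensity served as the p53 activation read-out.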
# [14] = qHTS assay for environmental chemicals that activate the Aryl hydrocarbon Receptor (AhR) signaling pathway (AID 651777; active = well fitted curve in the direction sought with a large enough effect; inconclusive = small, poorly fitted or top-dose-only effect, or another doubt; inactive = no such curve, though single readings can be large; an effect the other way counts as inactive or inconclusive; also: % of control where 0% means no effect; nearly all actives have a fitted effect of over 15% in size); details: 1A2-DRE human hepatoma cells, luciferase, 24 h; activation: stronger effect = higher value
# In short: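 Concentration–response screening used 1,200 1A2-DRE cells per well, 24 hr compound exposure (37 C, 5% CO2), and One-Glo luminescence as the AhR-driven CYP1A2 reporter signal.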
# [15] = target: Peroxisome proliferator-activated receptor alpha (Homo sapiens) (UniProt Q07869); assay: qHTS assay for small molecule agonists of the peroxisome proliferator-activated receptor alpha (PPARalpha) signaling pathway (AID 651778; active = well fitted curve in the direction sought with a large enough effect; inconclusive = small, poorly fitted or top-dose-only effect, or another doubt; inactive = no such curve, though single readings can be large; an effect the other way counts as inactive or inconclusive; also: % of control where 0% means no effect); details: PathHunter PPARalpha complementation, chemiluminescence, 6 h; max response: stronger effect = higher value
# Sequence of Peroxisome proliferator-activated receptor alpha (Homo sapiens) (Q07869 whole entry, looked up): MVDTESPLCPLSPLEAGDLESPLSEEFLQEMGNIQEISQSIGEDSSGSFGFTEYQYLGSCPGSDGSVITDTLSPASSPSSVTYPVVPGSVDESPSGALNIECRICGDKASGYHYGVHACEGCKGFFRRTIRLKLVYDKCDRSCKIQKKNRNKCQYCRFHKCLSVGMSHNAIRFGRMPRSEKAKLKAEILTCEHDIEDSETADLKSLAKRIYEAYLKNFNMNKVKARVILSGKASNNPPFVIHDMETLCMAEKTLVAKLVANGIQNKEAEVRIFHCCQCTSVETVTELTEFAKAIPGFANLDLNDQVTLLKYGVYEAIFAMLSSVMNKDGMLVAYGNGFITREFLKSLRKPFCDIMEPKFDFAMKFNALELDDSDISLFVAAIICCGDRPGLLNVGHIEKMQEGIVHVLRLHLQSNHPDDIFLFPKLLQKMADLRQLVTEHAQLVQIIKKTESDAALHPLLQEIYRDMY
# In short: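 Chemiluminescence from complemented enzyme reported PPARalpha activation in cells after 6 hr of compound treatment at 37 C. The detection reagent was incubated for 60 min at room temperature, and compounds were scored as agonists.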
# [16] = qHTS assay for small molecule agonists of the antioxidant response element (ARE) signaling pathway measured by Nrf2-dependant transcriptional activity - cell viability counter screen (AID 720653; active = well fitted curve in the direction sought with a large enough effect in the repeat runs; inconclusive = weak or mixed curves; inactive = no such curve, though single readings can be large; an effect the other way counts as inactive or inconclusive; also: % is scaled to controls: 0 for no effect and ±100 for the full control effect); details: ARE-bla HepG2 viability, CellTiter-Glo ATP luminescence, 16 h; max response: stronger effect = lower value
# In short: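 Cytotoxicity counter screen: intracellular ATP quantified by CellTiter-Glo luminescence in the same ARE-bla HepG2 plates, after 16 h compound exposure and a 2 h beta-lactamase substrate step.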
# [17] = qHTS assay for cell viability of HEK293 cells (AID 743288; active = well fitted curve in the direction sought with a large enough effect; inconclusive = small, poorly fitted or top-dose-only effect, or another doubt; inactive = no such curve, though single readings can be large; an effect the other way counts as inactive or inconclusive; also: % is scaled to controls: 0 for no effect and ±100 for the full control effect; nearly all actives have a fitted effect of over 50% in size); details: ATP luminescence (CellTiter-Glo), 18 h; max response: stronger effect = lower value
# In short: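 ATP luminescence (CellTiter-Glo) reports metabolically competent cell number after parental HEK293 cells, 2,000/well, were treated with DMSO-dissolved compounds for 18 h at 37 C; reagent incubation 30 min, room temperature.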
# [18] = qHTS assay for cell viability of the p53RE-bla HCT-116 cell line (AID 743292; active = well fitted curve in the direction sought with a large enough effect; inconclusive = small, poorly fitted or top-dose-only effect, or another doubt; inactive = no such curve, though single readings can be large; an effect the other way counts as inactive or inconclusive; also: % is scaled to controls: 0 for no effect and ±100 for the full control effect; nearly all actives have a fitted effect of over 55% in size)
# In short: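 Compound-exposed HCT-116 (p53RE-bla) cells, 4,000 per well, were kept 16 h at 37 C following a 5 h preincubation. Cell number was estimated from total ATP by CellTiter-Glo luminescence read after 30 min at room temperature.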
# [19] = qHTS assay for small molecule agonists of the antioxidant response element (ARE) signaling pathway measured by Nrf2-dependant transcriptional activity (AID 720636; active = well fitted curve in the direction sought with a large enough effect in the repeat runs; inconclusive = weak or mixed curves; inactive = no such curve, though single readings can be large; an effect the other way counts as inactive or inconclusive;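 also: HepG2 cells with an ARE-driven luciferase reporter; % of control where 0% means no effect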)
# In short: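 Attachment 6 hr at 37 C, then compound versus DMSO vehicle for 16 hr in ARE-luc HepG2 cells (1% dialyzed FBS); luminescence recorded 30 min after ONE-Glo addition at room temperature.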
# [20] = target: Nuclear receptor subfamily 1 group I member 2 (Rattus norvegicus) (UniProt Q9R1A7); assay: qHTS assay for small molecule activators of the rat pregnane X receptor (rPXR) signaling pathway (AID 651751; call rule not given here; also: 0% is about no effect); details: rPXR reporter cells, luciferase (One-Glo), 24 h
# Sequence of Nuclear receptor subfamily 1 group I member 2 (Rattus norvegicus) (Q9R1A7 whole entry, looked up): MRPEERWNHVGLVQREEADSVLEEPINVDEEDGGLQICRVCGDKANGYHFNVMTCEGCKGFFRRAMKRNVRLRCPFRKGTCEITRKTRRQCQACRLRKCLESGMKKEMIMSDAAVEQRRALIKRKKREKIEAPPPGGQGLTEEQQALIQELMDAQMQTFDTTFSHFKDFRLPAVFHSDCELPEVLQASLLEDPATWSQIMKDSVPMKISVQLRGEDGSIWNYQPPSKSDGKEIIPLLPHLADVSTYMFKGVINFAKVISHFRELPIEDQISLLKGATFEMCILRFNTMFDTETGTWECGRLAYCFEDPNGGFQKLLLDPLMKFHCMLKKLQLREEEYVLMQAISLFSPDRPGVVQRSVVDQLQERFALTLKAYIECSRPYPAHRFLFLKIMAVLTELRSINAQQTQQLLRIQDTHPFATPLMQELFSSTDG
SMILES,Potency [1],outcome [2],max response [3],Potency [4],Potency [5],Potency [6],outcome [7],max response [8],Potency [9],Potency [10],max response [11],max response [12],activation [13],activation [14],max response [15],max response [16],max response [17],Potency [18],Potency [19],max response [20]
CCCN(CCC)c1c([N+](=O)[O-])cc(C(F)(F)F)c(N)c1[N+](=O)[O-],31.6 µM [inhibitor] (active),inactive,–,–,–,–,–,–,–,–,–,–,–,–,–,–,–,–,–,–
CCOc1nc(C(Cl)(Cl)Cl)ns1,inactive,–,-34.9%,inactive,inactive,inactive,inactive,-11.9%,inactive,inactive,-10.8%,3.55% (inactive),-0.297% (inactive),7.64% (inactive),-0.167% (inactive),-1.82% (inactive),-11.1% (inactive),inactive,–,–
CC(C)(C)C(=O)[C@@H](Oc1ccc(Cl)cc1)n1cncn1,inactive,inactive,38.3%,inactive,inactive,–,inactive,9.03%,inactive,inactive,-6.66%,9.68% (inactive),0.216% (inactive),5.12% (inactive),-2.73% (inactive),0.855% (inactive),-4.89% (inactive),inactive,inactive,–
CCOP(=O)(OCC)OC(Cl)C(Cl)(Cl)Cl (centres undefined),–,–,51.3%,–,–,–,inactive,-5.65%,inactive,inactive,-13.7%,-17.2% (inactive),-3.88% (inactive),2.83% (inactive),-2.65% (inactive),-17.4% (inactive),-7.64% (inactive),inactive,inactive,2.92% (inactive)
CCOP(=O)(OCC)SCCSCC,inactive,–,–,inactive,inactive,inactive,–,-10.7%,44.7 µM (active),inactive,-5.85%,3.44% (inactive),1.72% (inactive),1.43% (inactive),-1.58% (inactive),12.9% (inactive),-2.44% (inactive),inactive,–,3.51% (inactive)
COC(=O)c1sccc1S(=O)(=O)NC(=O)Nc1nc(C)nc(OC)n1,inactive,–,-31.9%,inactive,inactive,inactive,inactive,-0.622%,inactive,inactive,-1.17%,-14.7% (inactive),-3.25% (inactive),0.948% (inactive),-0.482% (inactive),2.61% (inactive),-12% (inactive),inactive,inactive,3.77% (inactive)
CNC(=S)S,inactive,inactive,-6.57%,–,inactive,inactive,inactive,-26.8%,inactive,–,-10.7%,-13.7% (inactive),-4.42% (inactive),0.794% (inactive),-2.07% (inactive),-4.46% (inactive),-18% (inactive),inactive,inactive,0.745% (inactive)
C=C1CC[C@H](O)C/C1=C/C=C1\CCC[C@]2(C)[C@@H]([C@H](C)CCCC(C)C)CC[C@@H]12,15.8 µM [inconclusive] (active),–,–,–,–,–,–,–,–,–,–,–,–,–,–,–,–,–,–,–
CCOP(=S)(OCC)Oc1ccc(S(C)=O)cc1 (centres undefined),inactive,inactive,-64.2%,inactive,inactive,–,inactive,-0.202%,inactive,inactive,-3.81%,-34.4% (inactive),–,14.8% (inactive),–,6.57% (inactive),-11.8% (inactive),inactive,inactive,7.38% (inactive)
[Ga]#[As],–,inactive,33%,–,inactive,inactive,–,-5.43%,inactive,inactive,-11%,6.85% (inactive),-1.62% (inactive),0.963% (inactive),-1.03% (inactive),-2.5% (inactive),-2.89% (inactive),inactive,inactive,-5.29% (inactive)
O=P(O)(O)CN(CP(=O)(O)O)CP(=O)(O)O,inactive,inactive,1.59%,inactive,inactive,inactive,inactive,–,–,inactive,-13.3%,-32% (inactive),-5.96% (inactive),0.682% (inactive),4.68% (inactive),-0.727% (inactive),-8.91% (inactive),inactive,inactive,-1.66% (inactive)
CC(=O)[C@H]1[C@H](C#N)C[C@H]2[C@@H]3CC=C4C[C@@H](O)CC[C@]4(C)[C@H]3CC[C@@]21C,inactive,–,–,–,–,–,–,–,–,–,–,–,–,–,–,–,–,–,–,–
